Measured values taken from the supplement of paper PMC11732987, “Enantioselective OTUD7B fragment discovery through chemoproteomics screening and high-throughput optimisation” (Communications Chemistry, 2025).

Assays:
Experiment in all cases: log2 ratio of Biotin-Ahx-Ub-VS probe labelling (fragment/DMSO); higher = less target engagement (more negative = stronger competition), active = hit call of the paper (q ≤ 0.05, log2 ratio ≤ -1)
Conditions in all cases: compound concentration: 200 uM; treatment time: 3 h
USP42 = target: T1, USP42 (UniProt Q9H9J4)
T1 sequence (whole entry): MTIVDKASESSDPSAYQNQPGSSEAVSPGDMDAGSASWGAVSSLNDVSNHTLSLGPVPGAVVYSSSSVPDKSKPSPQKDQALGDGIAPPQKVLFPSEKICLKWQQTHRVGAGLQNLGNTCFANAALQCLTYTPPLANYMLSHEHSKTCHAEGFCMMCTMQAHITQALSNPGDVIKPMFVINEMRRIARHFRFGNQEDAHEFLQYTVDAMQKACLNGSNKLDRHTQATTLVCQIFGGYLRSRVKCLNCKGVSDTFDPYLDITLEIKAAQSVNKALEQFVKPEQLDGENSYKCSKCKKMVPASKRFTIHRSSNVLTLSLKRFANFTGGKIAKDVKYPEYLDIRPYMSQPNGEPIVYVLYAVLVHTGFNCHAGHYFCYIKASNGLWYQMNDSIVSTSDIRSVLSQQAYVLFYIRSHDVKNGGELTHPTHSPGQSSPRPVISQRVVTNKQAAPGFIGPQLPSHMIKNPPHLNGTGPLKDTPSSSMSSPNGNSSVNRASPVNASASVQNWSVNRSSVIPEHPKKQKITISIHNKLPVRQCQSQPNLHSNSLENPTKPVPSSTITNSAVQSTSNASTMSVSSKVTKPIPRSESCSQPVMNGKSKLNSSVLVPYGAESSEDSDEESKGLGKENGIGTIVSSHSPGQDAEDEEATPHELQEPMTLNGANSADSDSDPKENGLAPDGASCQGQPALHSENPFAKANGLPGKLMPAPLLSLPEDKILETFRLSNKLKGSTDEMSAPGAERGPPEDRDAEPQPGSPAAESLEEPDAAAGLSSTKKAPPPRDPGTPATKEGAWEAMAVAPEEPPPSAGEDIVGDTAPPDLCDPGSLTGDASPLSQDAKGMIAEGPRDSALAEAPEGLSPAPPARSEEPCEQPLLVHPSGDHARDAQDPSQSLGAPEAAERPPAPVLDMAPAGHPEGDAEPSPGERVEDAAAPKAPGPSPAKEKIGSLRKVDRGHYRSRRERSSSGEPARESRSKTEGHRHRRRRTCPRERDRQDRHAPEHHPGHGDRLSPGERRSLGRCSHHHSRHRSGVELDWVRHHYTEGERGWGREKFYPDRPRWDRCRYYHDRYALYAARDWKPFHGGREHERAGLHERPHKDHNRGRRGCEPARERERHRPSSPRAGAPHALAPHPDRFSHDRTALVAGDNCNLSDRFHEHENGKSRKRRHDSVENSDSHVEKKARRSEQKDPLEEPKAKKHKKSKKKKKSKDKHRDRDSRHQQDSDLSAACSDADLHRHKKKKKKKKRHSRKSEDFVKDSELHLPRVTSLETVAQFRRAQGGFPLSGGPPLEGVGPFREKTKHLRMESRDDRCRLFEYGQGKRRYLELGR
In short: (§1)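 In triplicate, 495 µg of HEK293T lysate per sample was incubated with fragment at 200 µM or vehicle for 3 h. Biotin-Ahx-Ub-VS was then added to 0.5 µM final for 1 h, and labelled DUBs were captured with NeutrAvidin, digested with LysC and trypsin, and measured by diaPASEF LC-MS/MS. Data are average log2 fragment/vehicle ratios by unpaired t-test from global-median-normalised Spectronaut label-free quantities, restricted to proteins with ≥2 unique peptides.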

USP46 = USP46 (UniProt P62068)
In short: as §1

USP47 = target: T2, USP47 (UniProt Q96K76)
T2 sequence (whole entry): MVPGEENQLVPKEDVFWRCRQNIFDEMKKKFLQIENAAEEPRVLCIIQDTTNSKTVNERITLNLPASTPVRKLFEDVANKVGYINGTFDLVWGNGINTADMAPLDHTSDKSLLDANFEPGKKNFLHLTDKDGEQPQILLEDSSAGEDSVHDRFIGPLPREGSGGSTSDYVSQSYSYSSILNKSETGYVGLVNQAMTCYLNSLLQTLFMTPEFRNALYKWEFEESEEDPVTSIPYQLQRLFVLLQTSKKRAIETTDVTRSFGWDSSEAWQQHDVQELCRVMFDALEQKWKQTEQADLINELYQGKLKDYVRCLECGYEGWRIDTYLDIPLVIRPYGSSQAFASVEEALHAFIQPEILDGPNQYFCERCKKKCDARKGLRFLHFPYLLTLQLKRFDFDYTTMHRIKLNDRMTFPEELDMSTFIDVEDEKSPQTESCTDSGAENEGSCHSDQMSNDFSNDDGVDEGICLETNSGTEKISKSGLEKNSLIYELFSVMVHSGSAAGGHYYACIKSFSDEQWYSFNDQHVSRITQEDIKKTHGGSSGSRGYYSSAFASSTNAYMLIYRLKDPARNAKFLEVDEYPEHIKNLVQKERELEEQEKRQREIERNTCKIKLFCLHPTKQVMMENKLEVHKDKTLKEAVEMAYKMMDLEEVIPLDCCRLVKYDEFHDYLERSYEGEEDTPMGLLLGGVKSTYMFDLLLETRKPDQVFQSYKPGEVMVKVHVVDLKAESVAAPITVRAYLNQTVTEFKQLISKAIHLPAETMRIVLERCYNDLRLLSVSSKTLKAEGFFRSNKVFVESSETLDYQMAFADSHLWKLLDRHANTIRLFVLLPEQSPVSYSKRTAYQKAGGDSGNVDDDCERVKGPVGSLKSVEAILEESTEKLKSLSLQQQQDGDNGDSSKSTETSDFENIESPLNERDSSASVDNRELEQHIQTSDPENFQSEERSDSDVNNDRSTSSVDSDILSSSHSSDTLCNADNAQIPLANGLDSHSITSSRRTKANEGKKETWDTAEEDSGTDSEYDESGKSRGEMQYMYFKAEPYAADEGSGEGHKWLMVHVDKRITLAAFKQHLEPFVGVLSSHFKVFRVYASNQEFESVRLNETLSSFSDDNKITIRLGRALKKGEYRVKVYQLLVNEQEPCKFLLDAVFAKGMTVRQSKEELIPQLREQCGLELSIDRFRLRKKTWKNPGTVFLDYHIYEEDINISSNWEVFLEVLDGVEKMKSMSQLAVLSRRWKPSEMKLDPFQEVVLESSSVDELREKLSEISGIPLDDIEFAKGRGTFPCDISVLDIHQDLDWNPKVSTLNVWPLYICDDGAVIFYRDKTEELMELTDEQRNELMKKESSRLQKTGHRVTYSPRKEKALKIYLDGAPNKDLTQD
In short: as §1

USP48 = target: T3, USP48 (UniProt Q86UV5)
T3 sequence (whole entry): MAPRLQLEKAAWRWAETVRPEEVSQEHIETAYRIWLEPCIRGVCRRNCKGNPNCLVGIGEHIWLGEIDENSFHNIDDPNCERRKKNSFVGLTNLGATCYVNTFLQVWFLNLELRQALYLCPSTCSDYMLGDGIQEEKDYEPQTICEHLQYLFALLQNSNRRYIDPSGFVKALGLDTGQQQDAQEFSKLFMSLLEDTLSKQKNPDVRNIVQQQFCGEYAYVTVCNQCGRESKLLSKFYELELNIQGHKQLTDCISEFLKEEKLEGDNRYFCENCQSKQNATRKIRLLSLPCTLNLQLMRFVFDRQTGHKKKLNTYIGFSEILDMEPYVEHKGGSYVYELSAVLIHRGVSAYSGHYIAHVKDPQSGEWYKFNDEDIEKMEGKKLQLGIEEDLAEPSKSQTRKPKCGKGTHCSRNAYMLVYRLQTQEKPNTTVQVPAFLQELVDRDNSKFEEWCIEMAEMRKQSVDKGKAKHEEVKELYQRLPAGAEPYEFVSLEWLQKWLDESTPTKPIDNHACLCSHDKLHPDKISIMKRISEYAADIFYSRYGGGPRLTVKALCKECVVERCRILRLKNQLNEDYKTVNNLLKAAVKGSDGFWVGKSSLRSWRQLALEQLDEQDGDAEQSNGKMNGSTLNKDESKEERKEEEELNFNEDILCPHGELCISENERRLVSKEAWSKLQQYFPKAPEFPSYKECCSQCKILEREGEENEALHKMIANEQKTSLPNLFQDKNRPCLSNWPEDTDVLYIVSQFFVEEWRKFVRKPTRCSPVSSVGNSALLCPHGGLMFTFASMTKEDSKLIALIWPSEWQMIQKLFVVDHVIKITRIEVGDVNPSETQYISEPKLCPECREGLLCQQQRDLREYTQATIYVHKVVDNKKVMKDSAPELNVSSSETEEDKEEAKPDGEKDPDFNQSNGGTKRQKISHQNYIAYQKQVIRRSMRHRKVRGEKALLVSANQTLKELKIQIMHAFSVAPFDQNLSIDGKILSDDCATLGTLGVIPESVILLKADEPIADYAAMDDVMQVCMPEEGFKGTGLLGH
In short: as §1

USP5 = target: T4, USP5 (UniProt P45974)
T4 sequence (whole entry): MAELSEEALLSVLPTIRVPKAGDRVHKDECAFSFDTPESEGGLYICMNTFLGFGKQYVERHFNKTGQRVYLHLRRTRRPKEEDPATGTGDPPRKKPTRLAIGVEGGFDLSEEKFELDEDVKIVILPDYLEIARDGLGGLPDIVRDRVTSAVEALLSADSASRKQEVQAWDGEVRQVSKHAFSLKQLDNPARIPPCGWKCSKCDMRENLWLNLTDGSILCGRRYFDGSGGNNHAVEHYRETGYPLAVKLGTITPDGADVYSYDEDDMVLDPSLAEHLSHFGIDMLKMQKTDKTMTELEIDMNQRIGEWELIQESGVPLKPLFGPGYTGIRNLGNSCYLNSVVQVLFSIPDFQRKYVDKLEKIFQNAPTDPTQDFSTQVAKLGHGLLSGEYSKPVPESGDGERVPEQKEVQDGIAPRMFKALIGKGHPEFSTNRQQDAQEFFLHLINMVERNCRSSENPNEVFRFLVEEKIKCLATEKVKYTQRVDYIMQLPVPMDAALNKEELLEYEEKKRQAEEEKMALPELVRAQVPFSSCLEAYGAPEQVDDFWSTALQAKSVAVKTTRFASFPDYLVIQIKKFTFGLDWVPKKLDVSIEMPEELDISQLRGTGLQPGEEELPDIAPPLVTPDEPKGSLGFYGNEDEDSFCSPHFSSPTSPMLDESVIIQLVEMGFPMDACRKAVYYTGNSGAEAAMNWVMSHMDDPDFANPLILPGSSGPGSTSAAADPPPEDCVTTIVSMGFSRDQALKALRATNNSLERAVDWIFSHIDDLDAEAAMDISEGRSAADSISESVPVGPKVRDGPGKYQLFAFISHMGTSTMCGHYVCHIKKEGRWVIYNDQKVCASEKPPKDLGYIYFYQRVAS
In short: as §1

USP54 = USP54 (UniProt Q70EL1)
In short: as §1

USP7 = USP7 (UniProt Q93009)
In short: as §1

USP8 = target: T5, USP8 (UniProt P40818)
T5 sequence (whole entry): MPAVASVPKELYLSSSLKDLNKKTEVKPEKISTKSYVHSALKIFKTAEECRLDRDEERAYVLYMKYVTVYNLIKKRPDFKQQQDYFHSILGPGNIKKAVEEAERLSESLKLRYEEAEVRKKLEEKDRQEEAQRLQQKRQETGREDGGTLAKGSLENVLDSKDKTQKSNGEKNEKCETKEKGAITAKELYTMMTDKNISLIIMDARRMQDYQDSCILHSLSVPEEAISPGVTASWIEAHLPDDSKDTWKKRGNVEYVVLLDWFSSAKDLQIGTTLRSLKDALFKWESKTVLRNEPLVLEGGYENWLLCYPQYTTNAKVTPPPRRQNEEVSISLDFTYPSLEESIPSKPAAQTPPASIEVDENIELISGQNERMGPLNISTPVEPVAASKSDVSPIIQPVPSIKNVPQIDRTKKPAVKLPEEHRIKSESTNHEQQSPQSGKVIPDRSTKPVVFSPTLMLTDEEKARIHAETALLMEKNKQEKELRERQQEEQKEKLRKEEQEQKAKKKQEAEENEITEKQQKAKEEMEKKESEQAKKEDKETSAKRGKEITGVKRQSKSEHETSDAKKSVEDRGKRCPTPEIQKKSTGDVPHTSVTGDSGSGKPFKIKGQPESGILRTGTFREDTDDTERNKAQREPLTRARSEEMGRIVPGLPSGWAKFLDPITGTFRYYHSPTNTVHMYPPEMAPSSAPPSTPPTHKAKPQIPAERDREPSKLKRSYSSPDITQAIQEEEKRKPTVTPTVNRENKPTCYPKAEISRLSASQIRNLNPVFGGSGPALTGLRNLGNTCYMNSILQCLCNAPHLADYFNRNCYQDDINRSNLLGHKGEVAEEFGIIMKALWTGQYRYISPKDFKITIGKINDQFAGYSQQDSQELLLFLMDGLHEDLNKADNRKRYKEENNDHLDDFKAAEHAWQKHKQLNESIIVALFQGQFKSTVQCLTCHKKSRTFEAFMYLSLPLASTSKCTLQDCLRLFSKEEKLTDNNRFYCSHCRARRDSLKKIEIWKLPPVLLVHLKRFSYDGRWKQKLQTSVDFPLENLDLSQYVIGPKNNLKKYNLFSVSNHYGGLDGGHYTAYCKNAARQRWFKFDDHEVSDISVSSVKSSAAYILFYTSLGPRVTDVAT
In short: as §1

Measured: log2 ratio of Biotin-Ahx-Ub-VS probe labelling

USP46, sequence (P62068 whole entry): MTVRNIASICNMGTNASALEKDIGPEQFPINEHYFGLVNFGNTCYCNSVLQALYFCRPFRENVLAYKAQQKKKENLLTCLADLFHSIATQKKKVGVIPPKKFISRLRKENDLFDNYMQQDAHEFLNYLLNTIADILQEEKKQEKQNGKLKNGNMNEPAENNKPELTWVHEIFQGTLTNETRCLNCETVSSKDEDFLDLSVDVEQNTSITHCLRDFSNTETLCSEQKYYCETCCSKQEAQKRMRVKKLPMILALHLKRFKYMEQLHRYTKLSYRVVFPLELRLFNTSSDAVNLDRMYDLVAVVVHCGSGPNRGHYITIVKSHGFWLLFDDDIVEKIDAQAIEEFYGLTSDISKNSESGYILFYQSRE
USP7, sequence (Q93009 whole entry, looked up): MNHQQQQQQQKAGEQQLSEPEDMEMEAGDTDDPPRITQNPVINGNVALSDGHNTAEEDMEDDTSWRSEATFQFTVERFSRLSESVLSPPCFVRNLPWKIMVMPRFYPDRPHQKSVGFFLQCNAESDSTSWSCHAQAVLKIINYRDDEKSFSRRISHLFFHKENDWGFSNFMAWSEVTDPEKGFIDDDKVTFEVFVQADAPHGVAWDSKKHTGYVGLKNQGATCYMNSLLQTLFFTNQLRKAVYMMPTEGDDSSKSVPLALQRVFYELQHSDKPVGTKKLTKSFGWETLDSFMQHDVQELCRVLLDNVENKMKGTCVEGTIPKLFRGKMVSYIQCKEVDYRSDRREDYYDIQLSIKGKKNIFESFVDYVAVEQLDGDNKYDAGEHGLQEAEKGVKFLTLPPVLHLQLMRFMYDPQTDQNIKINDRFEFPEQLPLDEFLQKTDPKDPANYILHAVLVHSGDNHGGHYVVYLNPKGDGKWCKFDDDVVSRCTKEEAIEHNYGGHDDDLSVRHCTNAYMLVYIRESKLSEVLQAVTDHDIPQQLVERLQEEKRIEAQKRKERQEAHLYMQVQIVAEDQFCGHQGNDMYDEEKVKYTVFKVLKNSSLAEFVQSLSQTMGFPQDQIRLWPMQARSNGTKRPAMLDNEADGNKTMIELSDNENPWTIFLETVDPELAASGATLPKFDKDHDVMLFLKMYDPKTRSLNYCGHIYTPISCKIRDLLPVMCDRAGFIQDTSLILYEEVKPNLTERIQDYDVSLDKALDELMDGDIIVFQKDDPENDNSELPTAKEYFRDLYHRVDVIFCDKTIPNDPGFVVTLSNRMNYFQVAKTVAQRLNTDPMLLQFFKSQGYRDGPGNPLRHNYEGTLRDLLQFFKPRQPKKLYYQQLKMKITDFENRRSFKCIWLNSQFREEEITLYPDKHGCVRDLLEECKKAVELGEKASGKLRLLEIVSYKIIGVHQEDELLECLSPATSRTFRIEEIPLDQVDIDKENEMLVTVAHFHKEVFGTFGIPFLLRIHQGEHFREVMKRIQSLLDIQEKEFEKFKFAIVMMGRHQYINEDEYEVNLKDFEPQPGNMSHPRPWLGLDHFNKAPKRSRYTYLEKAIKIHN
USP54, sequence (Q70EL1 whole entry): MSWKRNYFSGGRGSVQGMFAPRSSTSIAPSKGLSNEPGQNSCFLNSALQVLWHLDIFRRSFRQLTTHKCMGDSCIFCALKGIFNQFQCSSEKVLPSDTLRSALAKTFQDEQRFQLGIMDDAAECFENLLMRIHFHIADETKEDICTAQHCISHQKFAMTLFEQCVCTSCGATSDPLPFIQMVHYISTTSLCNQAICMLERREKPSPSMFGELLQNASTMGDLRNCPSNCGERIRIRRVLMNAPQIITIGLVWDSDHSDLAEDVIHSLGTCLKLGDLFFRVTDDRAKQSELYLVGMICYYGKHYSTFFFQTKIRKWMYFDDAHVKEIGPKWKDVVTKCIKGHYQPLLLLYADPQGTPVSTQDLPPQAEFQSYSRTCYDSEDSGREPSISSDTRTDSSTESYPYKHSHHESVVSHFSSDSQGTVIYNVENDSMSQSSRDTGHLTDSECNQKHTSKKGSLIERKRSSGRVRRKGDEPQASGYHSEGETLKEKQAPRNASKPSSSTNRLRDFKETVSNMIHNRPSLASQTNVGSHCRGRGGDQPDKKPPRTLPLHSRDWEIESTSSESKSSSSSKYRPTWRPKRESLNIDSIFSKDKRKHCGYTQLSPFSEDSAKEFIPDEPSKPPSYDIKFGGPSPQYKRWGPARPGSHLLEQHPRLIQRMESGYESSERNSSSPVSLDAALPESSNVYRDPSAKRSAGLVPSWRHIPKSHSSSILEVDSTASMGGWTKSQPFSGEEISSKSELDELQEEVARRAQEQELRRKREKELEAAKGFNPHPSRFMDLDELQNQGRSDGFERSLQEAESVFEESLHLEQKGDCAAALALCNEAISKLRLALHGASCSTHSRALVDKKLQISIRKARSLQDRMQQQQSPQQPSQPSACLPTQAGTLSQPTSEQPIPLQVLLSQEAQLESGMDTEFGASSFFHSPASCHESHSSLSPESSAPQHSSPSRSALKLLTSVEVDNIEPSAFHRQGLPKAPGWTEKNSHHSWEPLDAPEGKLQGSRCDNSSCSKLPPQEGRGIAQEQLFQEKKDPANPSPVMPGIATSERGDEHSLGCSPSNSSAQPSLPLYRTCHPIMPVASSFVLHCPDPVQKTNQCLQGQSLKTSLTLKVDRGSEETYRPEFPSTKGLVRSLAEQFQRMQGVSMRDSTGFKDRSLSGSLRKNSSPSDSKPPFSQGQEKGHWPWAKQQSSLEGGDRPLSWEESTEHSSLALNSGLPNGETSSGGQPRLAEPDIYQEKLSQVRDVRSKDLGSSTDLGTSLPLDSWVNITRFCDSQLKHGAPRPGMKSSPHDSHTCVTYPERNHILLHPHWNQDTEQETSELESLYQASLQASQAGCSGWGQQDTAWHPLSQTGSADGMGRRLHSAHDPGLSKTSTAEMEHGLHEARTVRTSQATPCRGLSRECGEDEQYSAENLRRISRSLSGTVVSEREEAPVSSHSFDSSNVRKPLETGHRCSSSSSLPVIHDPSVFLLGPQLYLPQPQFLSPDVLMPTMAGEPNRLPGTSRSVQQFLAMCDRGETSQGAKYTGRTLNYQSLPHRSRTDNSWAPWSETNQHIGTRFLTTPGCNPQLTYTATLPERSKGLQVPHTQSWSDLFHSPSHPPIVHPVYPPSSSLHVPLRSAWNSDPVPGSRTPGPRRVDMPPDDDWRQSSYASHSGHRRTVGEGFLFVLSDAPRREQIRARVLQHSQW

O=C(CCl)N1CCC(OCc2ccccc2F)CC1
inactive: USP42 0.919 | USP46 0.155 | USP47 -0.138 | USP48 -0.151 | USP5 0.445 | USP54 -0.235 | USP7 -0.391 | USP8 0.124
